Out of some 39,000 compounds screened, about 500 (1.3%) were called active. The sample holds actives, similar compounds and a random draw of the others, so the mix is not that of the screen.
These compounds were tested on S. aureus RN4220 (assay: growth inhibition call (relative growth <= 0.2)). Details: 50 µM.

Growth inhibition call, inactive:
COc1ccc(S(=O)(=O)N(C)C[C@@H]2Oc3c(NC(=O)C4CC4)cccc3C(=O)N([C@@H](C)CO)C[C@@H]2C)cc1, COc1cc(Cl)ccc1Oc1ccc(Cl)cc1Cl, Cc1ccc(S(=O)(=O)N(C)C[C@H]2OCCCC[C@H](C)Oc3ccc(NC(=O)Nc4c(C)noc4C)cc3C(=O)N([C@H](C)CO)C[C@@H]2C)cc1, CO[C@@H]1CN(C)C(=O)c2cc(NC(=O)CC(F)(F)F)ccc2OC[C@@H](C)N(C(=O)C2CCOCC2)C[C@@H]1C, C[C@H](CO)N1C[C@H](C)[C@H](CN(C)Cc2ccc(C(=O)Nc3ccccc3N)cc2)Oc2c(NC(=O)NC3CCCCC3)cccc2C1=O, C[C@@H]1CN([C@@H](C)CO)C(=O)Cc2cc(NC(=O)NC3CCCCC3)ccc2O[C@H]1CN(C)S(C)(=O)=O, Cc1cc(CC(=O)O)n(C)c1C(=O)c1ccc(Cl)cc1, O=C(O)[C@@H]1CCCCN1, CS(=O)(=O)N1C[C@H](NC(=O)C2CC2)[C@H]2OCCC[C@H]21, Oc1ccccc1CNc1ccc(C2CCCCC2)cc1, Cc1ccc(OC(=O)N(C)C[C@H]2OCc3ccccc3-c3ccccc3C(=O)N([C@@H](C)CO)C[C@@H]2C)cc1, Cc1noc(C)c1NC(=O)Nc1ccc2c(c1)C(=O)N([C@@H](C)CO)C[C@H](C)[C@@H](CN(C)C(=O)Nc1ccc(C(F)(F)F)cc1)O2, O=C(N[C@H]1CC[C@@H](CC(=O)N2CCOCC2)O[C@H]1CO)c1ccc2c(c1)OCO2, CC1(C)S[C@H]2[C@@H](NC(=O)[C@@H](N)c3ccccc3)C(=O)N2[C@@H]1C(=O)O, COc1cccc(NC(=O)N[C@H]2C=C[C@@H](CC(=O)N3CCN(C)CC3)O[C@@H]2CO)c1, O=C(C[C@@H]1CC[C@@H]2[C@H](COC[C@H](O)CN2C(=O)Nc2ccc(C(F)(F)F)cc2)O1)NCCc1ccncc1, O=C(C[C@@H]1CC[C@H]2[C@@H](COC[C@@H](O)CN2C(=O)Nc2ccc(Cl)cc2)O1)NC1Cc2ccccc2C1, COc1ccc2c3c([nH]c2c1)[C@@H](CO)N(C[C@]13CCN(CC1)CC1CCCC1)C(=O)Nc1cccc(c1)F, N#CCN1CCSCC1, COCC#Cc1ccc([C@H]2[C@H](CO)N3C(=O)CN(C(=O)C4CCOCC4)C[C@@H]23)cc1, C[C@H](CO)N1C[C@H](C)[C@H](CN(C)Cc2ccc(Oc3ccccc3)cc2)Oc2ccc(NS(=O)(=O)c3ccc(F)cc3)cc2CC1=O, C[C@H](CO)N1C[C@H](C)[C@@H](CN(C)S(=O)(=O)c2ccc(F)cc2)Oc2c(NC(=O)c3ccncc3)cccc2C1=O, CN(C)C(=O)C[C@H]1C=C[C@@H](NC(=O)C2CC2)[C@H](CO)O1, C[C@H]1O[C@@H](OC[C@H]2O[C@@H](OC[C@]3(C)[C@H]4CC[C@@]5(C)[C@H](CC[C@H]6C7=CC(C)(C)CC[C@]7(C(=O)O)CC[C@@]65C)[C@@]4(C)CC[C@@H]3O)[C@@H](O)[C@@H](O)[C@@H]2O)[C@@H](O)[C@@H](O)[C@@H]1O, NCC1CCC(N)C(OC2C(N)CC(N)C(OC3OC(CO)C(O)C(N)C3O)C2O)O1 (configuration not stated), COC(=O)CC1C(C)(C)C(OC(C)=O)C2CC3=C4CC(=O)OC(c5ccoc5)C4(C)CCC3C1(C)C2=O (configuration not stated), C[C@@H]1CCCCO[C@@H](CN(C)Cc2ccccc2)[C@H](C)CN([C@H](C)CO)C(=O)c2cc(NC(=O)Nc3ccccc3)ccc2O1, COc1cc(CN2CCC(C(=O)N[C@@H](c3ccc(F)cc3)c3ccc4ccccc4n3)CC2)cc(OC)c1, Cc1noc(C)c1NC(=O)N(C)C[C@H]1Oc2ccc(NC(=O)NC(C)C)cc2CC(=O)N([C@H](C)CO)C[C@@H]1C, COc1ccc2c3c([nH]c2c1)[C@@H](CO)N(C[C@]13CCN(CC1)C(=O)NC(C)C)C(=O)CN1CCOCC1, C[C@@H]1CCCCO[C@H](CN(C)CC2CCCCC2)[C@H](C)CN([C@@H](C)CO)C(=O)c2cc(NC(=O)Nc3ccc(C(F)(F)F)cc3)ccc2O1, CCn1cnc2c(=O)[nH][nH]c(=O)c21, C=c1ccc(S(=O)(=O)NC[C@@H](C)O)cc1=C1NN=C2c3ccccc3C(C)=NN21, C[C@@H]1CN([C@H](C)CO)C(=O)c2cc(NS(=O)(=O)c3ccccc3)ccc2O[C@H]1CN(C)S(=O)(=O)c1ccc(F)cc1, C[C@H](CO)N1C[C@H](C)[C@H](CN(C)Cc2ccc(-c3ccccc3)cc2)Oc2c(NS(=O)(=O)c3ccc(F)cc3)cccc2C1=O, C[C@@H]1CN([C@H](C)CO)C(=O)c2cc(NS(=O)(=O)c3cccs3)ccc2O[C@@H](C)CCCCO[C@@H]1CN(C)S(=O)(=O)c1ccc(Cl)cc1, CCN(CC)CCOc1ccc(C(=C(Cl)c2ccccc2)c2ccccc2)cc1.O=C(O)CC(O)(CC(=O)O)C(=O)O, Cc1cc(Cl)cc2sc(N(Cc3ccccn3)C(=O)c3ccc(S(=O)(=O)N4CCCC4)cc3)nc12, C[C@@H]1CCCCO[C@H](CN(C)C(=O)Nc2ccc(C(F)(F)F)cc2)[C@H](C)CN([C@H](C)CO)C(=O)c2cc(NS(=O)(=O)c3cn(C)cn3)ccc2O1, COc1ccc(S(=O)(=O)N(C)C[C@@H]2Oc3ccc(NC(=O)c4ccncc4)cc3C(=O)N([C@H](C)CO)C[C@@H]2C)cc1, C[C@@H]1CN([C@@H](C)CO)C(=O)c2cc(NC(=O)Nc3ccc(C(F)(F)F)cc3)ccc2O[C@@H](C)CCCCO[C@@H]1CN(C)S(=O)(=O)c1cn(C)cn1, C[C@@H]1CN([C@H](C)CO)C(=O)c2c(c3ccccc3n2C)-c2ccccc2CO[C@@H]1CN(C)Cc1ccc(Cl)c(Cl)c1, C[C@@H]1CN([C@@H](C)CO)C(=O)c2cc(NS(C)(=O)=O)ccc2O[C@H]1CN(C)C(=O)Nc1ccccc1, CC(C)NC(=O)N(C)C[C@H]1Oc2ccc(NC(=O)Nc3ccc4c(c3)OCO4)cc2CC(=O)N([C@@H](C)CO)C[C@H]1C, OCCc1ccc2c(c1)OCO2, O=C(c1ccccc1F)N1CCNCC1, COc1ccc(NC(=O)N(C)C[C@@H]2Oc3ccc(NC(=O)C4CC4)cc3CC(=O)N([C@@H](C)CO)C[C@@H]2C)cc1, Cc1ccc(S(=O)(=O)Nc2ccc3c(c2)C(=O)N([C@H](C)CO)C[C@H](C)[C@H](CN(C)S(=O)(=O)c2ccc(F)cc2)OCCCC[C@@H](C)O3)cc1

Growth inhibition call, active:
CC(C)C1=CC2=CCC3C(C)(C(=O)O)CCCC3(C)C2CC1 (configuration not stated), CO[C@@H]1CN(C)C(=O)c2cc(NC(=O)C3CCOCC3)ccc2OC[C@@H](C)N(C(=O)Nc2ccc(C(F)(F)F)cc2)C[C@H]1C, C[C@@H]1CN([C@@H](C)CO)S(=O)(=O)c2ccc(C#Cc3ccccc3)cc2O[C@@H]1CN(C)C(=O)CN(C)C, CCC1OC(=O)C(C)C(OC2CC(C)(OC)C(O)C(C)O2)C(C)C(OC2OC(C)CC(N(C)C)C2O)C(C)(O)CC(C)C(=NOCOCCOC)C(C)C(O)C1(C)O (configuration not stated), CC(=O)OC1CC2(C)C(CC(O)C3C4(C)CCC(O)C(C)C4CCC32C)C1=C(CCC=C(C)C)C(=O)O (configuration not stated), CCOC(=O)CCC(=O)OC1C(OC2C(C)C(OC3CC(C)(OC)C(O)C(C)O3)C(C)C(=O)OC(CC)C(C)(O)C(O)C(C)C(=O)C(C)CC2(C)O)OC(C)CC1N(C)C (configuration not stated), CC[C@H]1OC(=O)C[C@@H](O)[C@H](C)[C@@H](O[C@@H]2O[C@H](C)[C@@H](O)[C@H](N(C)C)[C@H]2O)[C@@H](CCN2C[C@H](C)C[C@H](C)C2)C[C@@H](C)C(=O)/C=C/C(C)=C/[C@@H]1CO[C@@H]1O[C@H](C)[C@@H](O)[C@@H](OC)[C@H]1OC, Cc1onc(-c2ccccc2)c1C(=O)NC1C(=O)N2C1SC(C)(C)C2C(=O)[O-].[Na+] (configuration not stated), O=C(C[C@@H]1CC[C@H]2[C@@H](COC[C@@H](O)CN2C(=O)Nc2ccc(Cl)c(Cl)c2)O1)NCc1ccncc1

— the antibiotic and cytotoxicity screens of Wong et al. (2023)
